Data reported in PubChem BioAssay (Tox21).
Unmarked numbers belong to inactive results. Records with an inconclusive call do not appear. A call without a number means that no potency is given here. Calls of active or inactive are those of the source. The call rests on the fitted dose curve; in most records, active means well fitted curve in the direction sought with a large enough effect in the repeat runs; inconclusive means weak or mixed curves; inactive means no such curve, though single readings can be large; an effect the other way counts as inactive or inconclusive.

Assays:
[1] = Human pregnane X receptor (PXR) small molecule agonists, qHTS cell viability counter screen (AID 1346977); further: nearly all actives have a fitted effect of over 50% in size
In short: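 PXR-Luc HepG2 cells (2,000/well, 5% charcoal-stripped FBS) preincubated 5 hr, then exposed to compounds 24 hr at 37 C. Viability read in the same wells by CellTiter-Fluor fluorescence, reagent added at 23 hr, 1 hr incubation.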

[2] = Caspase-3/7 induction in HepG2 cells by small molecules, qHTS assay (AID 1346978); further: nearly all actives have a fitted effect of over 15% in size
In short: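 Wild-type HepG2 cells (2,000/well) were settled 5 h at 37 C, 5% CO2, then exposed to compounds in DMSO for 17 h. Caspase-3/7 activity was read by luminescence 30 min after adding Caspase-Glo 3/7 reagent at room temperature.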

[3] = Caspase-3/7 induction in CHO-K1 cells by small molecules, qHTS cell viability counter screen (AID 1346979); further: nearly all actives have a fitted effect of over 35% in size
In short: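 Wild-type CHO-K1 cells (1,500/well) treated with compound after 5 h plating; after 16 h at 37C, viability read as CellTiter-Fluor fluorescence following 1 h reagent incubation, in the same wells as the caspase read.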

[4] = Caspase-3/7 induction in CHO-K1 cells by small molecules, qHTS assay (AID 1346980); further: nearly all actives have a fitted effect of over 15% in size
In short: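 Wild-type cells were seeded at 1,500 per well and settled 5 hr at 37 C, 5% CO2, then exposed to DMSO-dissolved compounds for 17 hr. Caspase-Glo 3/7 reagent was added, and luminescence was read after 30min at room temperature.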

[5] = Caspase-3/7 induction in HepG2 cells by small molecules, qHTS cell viability counter screen (AID 1346981); further: series mostly up to about 92 µM; nearly all actives have a fitted effect of over 30% in size
In short: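 In this quantitative HTS counter screen, compounds delivered in DMSO were left on unmodified HepG2 cells for 16 hr at 37 C. Viability was then determined fluorometrically with CellTiter-Fluor, in parallel with caspase-3/7 induction in the same wells.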

[6] = biological target: Nuclear receptor subfamily 1 group I member 2 (Homo sapiens) (UniProt O75469); assay: Human pregnane X receptor (PXR) small molecule agonists, qHTS assay (AID 1346982); further: nearly all actives have a fitted effect of over 35% in size; further: potency means the concentration at half of the fitted maximal effect
Nuclear receptor subfamily 1 group I member 2 (Homo sapiens), sequence (O75469 whole entry, looked up): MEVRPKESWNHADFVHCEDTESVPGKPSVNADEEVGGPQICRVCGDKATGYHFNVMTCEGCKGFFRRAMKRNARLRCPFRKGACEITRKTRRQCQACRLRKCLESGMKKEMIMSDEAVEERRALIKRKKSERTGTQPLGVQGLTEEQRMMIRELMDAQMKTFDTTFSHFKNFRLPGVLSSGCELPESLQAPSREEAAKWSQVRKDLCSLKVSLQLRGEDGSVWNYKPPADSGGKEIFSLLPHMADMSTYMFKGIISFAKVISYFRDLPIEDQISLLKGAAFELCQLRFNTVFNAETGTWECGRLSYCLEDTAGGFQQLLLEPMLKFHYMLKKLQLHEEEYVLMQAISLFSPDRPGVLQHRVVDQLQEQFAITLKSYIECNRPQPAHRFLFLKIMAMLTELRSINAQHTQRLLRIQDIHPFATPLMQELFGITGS
In short: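 Reporter HepG2 cells expressing PXR-Luc are cultured in charcoal-stripped FBS (5%), treated with compounds for 24 hr at 37 C, and assayed by ONE-Glo luminescence after 30 min at room temperature.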

[7] = biological target: Cytochrome P450 2D6 (Homo sapiens) (UniProt P10635); assay: Cytochrome P450 Family 2 Subfamily D Member 6 (CYP2D6) small molecule antagonists: luciferase reporter qHTS assay (AID 1671196); further: nearly all actives have a fitted effect of over 50% in size; further: potency means the concentration at half of the fitted maximal effect; on activity change, negative = inhibition: series mostly up to about 120 µM
Cytochrome P450 2D6 (Homo sapiens), sequence (P10635 whole entry, looked up): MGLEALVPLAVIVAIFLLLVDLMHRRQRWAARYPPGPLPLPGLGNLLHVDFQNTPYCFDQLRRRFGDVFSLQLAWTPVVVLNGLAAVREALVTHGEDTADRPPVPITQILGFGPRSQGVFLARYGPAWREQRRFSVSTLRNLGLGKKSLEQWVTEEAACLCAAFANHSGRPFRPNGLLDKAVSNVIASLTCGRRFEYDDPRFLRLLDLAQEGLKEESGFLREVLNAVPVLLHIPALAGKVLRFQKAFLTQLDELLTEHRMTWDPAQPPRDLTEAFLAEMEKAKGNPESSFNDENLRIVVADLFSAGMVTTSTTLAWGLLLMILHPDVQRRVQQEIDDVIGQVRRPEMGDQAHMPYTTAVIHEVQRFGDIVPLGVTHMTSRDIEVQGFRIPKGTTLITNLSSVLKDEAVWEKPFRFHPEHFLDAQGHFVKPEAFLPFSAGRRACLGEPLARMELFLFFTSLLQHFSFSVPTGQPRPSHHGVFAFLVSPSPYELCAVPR
In short: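 Test chemicals meet CYP2D6 plus proluciferin substrate (10 min, RT); NADPH regenerating solution then drives turnover for 1 h. Detection reagent halts the reaction; luminescence measured after 20 min.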

[8] = biological target: Cytochrome P450 2C19 (Homo sapiens) (UniProt P33261); assay: Cytochrome P450 Family 2 Subfamily C Member 19 (CYP2C19) small molecule antagonists: luciferase reporter qHTS assay (AID 1671197); further: nearly all actives have a fitted effect of over 65% in size; further: potency means the concentration at half of the fitted maximal effect; on activity change, negative = inhibition: series mostly up to about 120 µM
Cytochrome P450 2C19 (Homo sapiens), sequence (P33261 whole entry, looked up): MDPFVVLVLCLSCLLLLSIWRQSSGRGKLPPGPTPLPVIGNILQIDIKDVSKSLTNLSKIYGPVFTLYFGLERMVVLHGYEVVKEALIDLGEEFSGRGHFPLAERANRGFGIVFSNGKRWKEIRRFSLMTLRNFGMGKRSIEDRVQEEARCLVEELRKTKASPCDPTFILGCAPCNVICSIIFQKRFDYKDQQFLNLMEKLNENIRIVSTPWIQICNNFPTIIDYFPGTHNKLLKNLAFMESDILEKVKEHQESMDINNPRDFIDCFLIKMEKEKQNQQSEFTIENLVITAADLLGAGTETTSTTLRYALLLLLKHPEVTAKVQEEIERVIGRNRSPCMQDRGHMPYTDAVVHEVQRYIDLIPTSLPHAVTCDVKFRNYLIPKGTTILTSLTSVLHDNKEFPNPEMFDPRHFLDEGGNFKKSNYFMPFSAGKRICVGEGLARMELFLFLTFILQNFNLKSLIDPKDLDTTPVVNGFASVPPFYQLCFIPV
In short: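 P450-Glo CYP2C19 system: enzyme-substrate mix with compound 10 min at room temperature, then NADPH regeneration solution, 1 h at 37C. Proluciferin-to-luciferin conversion detected by luminescence after 20 min with detection reagent; ketoconazole as positive control.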

[9] = biological target: Cytochrome P450 2C9 (Homo sapiens) (UniProt P11712); assay: Cytochrome P450 Family 2 Subfamily C Member 9 (CYP2C9) small molecule antagonists: luciferase reporter qHTS assay (AID 1671198); further: nearly all actives have a fitted effect of over 50% in size; further: potency means the concentration at half of the fitted maximal effect; on activity change, negative = inhibition: series mostly up to about 120 µM
Cytochrome P450 2C9 (Homo sapiens), sequence (P11712 whole entry, looked up): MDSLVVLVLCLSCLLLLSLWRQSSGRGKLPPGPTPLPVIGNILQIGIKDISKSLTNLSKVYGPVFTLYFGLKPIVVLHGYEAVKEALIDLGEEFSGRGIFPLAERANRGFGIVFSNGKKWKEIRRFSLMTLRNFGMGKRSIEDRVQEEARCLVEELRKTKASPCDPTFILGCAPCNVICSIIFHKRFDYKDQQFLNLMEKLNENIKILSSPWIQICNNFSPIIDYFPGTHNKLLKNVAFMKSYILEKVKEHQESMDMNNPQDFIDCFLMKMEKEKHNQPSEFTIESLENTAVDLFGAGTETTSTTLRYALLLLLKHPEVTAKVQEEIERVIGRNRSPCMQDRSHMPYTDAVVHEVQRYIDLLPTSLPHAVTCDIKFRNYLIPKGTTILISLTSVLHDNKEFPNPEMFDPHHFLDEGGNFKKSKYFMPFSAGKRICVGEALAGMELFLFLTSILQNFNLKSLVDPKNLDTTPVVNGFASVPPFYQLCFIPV
In short: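 CYP2C9 activity was measured with a P450-Glo proluciferin substrate. Enzyme–substrate mix was held with compound for 10 min at room temperature, then NADPH regeneration solution was added for 1 h at 37C. Luciferin product was read as luminescence.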

[10] = biological target: Cytochrome P450 1A2 (Homo sapiens) (UniProt P05177); assay: Cytochrome P450 Family 1 Subfamily A Member 2 (CYP1A2) small molecule antagonists: luciferase reporter qHTS assay (AID 1671199); further: series mostly up to about 120 µM; nearly all actives have a fitted effect of over 50% in size
Cytochrome P450 1A2 (Homo sapiens), sequence (P05177 whole entry, looked up): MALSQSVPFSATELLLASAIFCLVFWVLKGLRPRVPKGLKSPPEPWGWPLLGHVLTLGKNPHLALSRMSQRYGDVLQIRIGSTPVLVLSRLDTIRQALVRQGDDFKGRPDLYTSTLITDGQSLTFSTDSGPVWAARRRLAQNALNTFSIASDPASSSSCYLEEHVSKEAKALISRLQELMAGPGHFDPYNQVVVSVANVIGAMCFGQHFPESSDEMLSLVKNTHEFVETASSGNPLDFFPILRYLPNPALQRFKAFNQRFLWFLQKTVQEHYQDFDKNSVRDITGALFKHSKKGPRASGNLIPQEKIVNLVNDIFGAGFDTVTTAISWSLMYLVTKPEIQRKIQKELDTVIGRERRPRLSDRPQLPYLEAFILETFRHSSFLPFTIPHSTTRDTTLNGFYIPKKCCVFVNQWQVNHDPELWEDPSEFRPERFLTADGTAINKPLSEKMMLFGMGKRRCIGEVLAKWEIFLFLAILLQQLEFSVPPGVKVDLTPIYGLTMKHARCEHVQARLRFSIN
In short: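 Steps: enzyme-substrate mix dispensed; test compounds and furafylline control pinned in; 10 min room temperature; NADPH regeneration solution added, 1 h; reaction stopped with luciferin detection reagent; luminescence read after 20 min.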

[11] = biological target: Voltage-gated inwardly rectifying potassium channel KCNH2 (Homo sapiens) (UniProt Q12809); assay: Human Ether-a-go-go-Related Gene (hERG) channel small molecule antagonists: fluorescence cell-based qHTS assay (AID 1671200)
Voltage-gated inwardly rectifying potassium channel KCNH2 (Homo sapiens), sequence (Q12809 whole entry, looked up): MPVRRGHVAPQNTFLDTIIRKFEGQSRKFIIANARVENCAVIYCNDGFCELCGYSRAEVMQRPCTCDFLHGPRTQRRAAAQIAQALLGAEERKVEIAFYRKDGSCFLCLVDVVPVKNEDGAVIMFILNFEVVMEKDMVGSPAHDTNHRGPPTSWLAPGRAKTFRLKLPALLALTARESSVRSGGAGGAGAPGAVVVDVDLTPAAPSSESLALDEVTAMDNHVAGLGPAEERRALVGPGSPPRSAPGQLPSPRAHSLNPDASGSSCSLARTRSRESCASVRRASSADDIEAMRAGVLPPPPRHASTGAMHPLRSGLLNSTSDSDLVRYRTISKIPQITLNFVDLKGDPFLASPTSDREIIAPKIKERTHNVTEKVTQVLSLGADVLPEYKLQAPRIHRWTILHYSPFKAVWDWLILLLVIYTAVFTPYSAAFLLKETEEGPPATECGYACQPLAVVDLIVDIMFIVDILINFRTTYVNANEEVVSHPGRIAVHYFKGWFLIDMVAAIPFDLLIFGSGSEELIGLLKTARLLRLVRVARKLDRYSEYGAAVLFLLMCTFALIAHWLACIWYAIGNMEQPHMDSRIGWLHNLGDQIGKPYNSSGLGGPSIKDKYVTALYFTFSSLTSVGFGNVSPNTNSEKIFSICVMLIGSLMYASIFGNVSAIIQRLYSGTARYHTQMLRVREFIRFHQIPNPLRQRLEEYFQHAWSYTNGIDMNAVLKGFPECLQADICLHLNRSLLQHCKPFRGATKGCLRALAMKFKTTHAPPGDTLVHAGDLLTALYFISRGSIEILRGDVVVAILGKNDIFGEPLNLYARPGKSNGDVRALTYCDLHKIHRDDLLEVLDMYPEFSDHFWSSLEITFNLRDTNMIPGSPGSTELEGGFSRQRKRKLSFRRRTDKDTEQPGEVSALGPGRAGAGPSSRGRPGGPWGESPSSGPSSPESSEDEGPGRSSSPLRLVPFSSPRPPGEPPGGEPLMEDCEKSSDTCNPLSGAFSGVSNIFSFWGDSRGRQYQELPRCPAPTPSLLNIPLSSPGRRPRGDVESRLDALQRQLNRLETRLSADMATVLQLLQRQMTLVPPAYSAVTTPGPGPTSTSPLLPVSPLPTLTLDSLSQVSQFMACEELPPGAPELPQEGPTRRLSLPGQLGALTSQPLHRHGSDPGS
In short: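 hERG-U2OS cells plated overnight at 37 C, loaded with FluxOR II dye 1 h at RT in dark; after 10 min, thallium stimulus added. Fluorescence (480/540 nm) read kinetically for 2 min at 1 s intervals.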

[12] = biological target: Cytochrome P450 3A4 (Homo sapiens) (UniProt P08684); assay: Cytochrome P450 Family 3 Subfamily A Member 4 (CYP3A4) small molecule antagonists: luciferase reporter qHTS assay (AID 1671201); further: nearly all actives have a fitted effect of over 50% in size; further: potency means the concentration at half of the fitted maximal effect; on activity change, negative = inhibition: series mostly up to about 120 µM
Cytochrome P450 3A4 (Homo sapiens), sequence (P08684 whole entry, looked up): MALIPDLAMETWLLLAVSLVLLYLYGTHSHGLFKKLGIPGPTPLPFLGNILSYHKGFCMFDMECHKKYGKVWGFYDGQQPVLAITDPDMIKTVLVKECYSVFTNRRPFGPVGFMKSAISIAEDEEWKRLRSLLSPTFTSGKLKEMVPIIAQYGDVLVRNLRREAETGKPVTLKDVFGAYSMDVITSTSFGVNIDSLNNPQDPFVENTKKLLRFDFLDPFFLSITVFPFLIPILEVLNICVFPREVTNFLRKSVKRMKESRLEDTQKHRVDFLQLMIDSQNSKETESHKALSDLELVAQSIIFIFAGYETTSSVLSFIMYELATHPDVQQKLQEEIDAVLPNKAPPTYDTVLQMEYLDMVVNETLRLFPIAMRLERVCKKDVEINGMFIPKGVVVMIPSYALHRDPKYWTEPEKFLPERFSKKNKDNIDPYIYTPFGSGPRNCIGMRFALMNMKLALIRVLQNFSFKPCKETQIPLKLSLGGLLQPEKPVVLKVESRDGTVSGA
In short: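 P450-Glo CYP3A4 luminescent assay: compounds preincubated 10 min at room temperature with enzyme and proluciferin substrate, NADPH regeneration added, 1 h room-temperature reaction, stopped with luciferin detection reagent; luminescence read after 20 min. Ketoconazole positive control.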

[13] = biological target: Nuclear receptor subfamily 1 group I member 2 (Rattus norvegicus) (UniProt Q9R1A7); assay: Rat pregnane X receptor (rPXR) activation by small molecules, qHTS assay (AID 1346983); conditions: rPXR luciferase reporter cells, One-Glo luminescence, 24 h; max activation: hits give high values; further: nearly all actives have a fitted effect of over 20% in size
Nuclear receptor subfamily 1 group I member 2 (Rattus norvegicus), sequence (Q9R1A7 whole entry, looked up): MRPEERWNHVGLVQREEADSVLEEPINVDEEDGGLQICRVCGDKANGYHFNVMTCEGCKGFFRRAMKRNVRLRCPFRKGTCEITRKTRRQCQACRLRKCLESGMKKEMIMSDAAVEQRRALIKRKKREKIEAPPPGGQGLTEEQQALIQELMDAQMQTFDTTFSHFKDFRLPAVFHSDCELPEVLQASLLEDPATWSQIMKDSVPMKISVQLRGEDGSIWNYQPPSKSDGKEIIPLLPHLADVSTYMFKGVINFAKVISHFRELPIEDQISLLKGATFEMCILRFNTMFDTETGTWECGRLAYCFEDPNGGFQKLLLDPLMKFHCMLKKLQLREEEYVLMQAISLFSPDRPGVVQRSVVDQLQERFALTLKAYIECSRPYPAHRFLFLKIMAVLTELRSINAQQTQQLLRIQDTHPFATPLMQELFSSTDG
In short: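 Cell-based rPXR luciferase reporter assay, 2,000 cells per well, rested 5hr at 37 C before compound addition in DMSO, then 24 hr at 37 C. One-Glo reagent was added and luminescence read after 30 min at room temperature.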

[14] = biological target: Nuclear receptor subfamily 1 group I member 2 (Homo sapiens) (UniProt O75469); assay: CYP3A4 induction through human pregnane X receptor (PXR) by small molecules, qHTS assay (AID 1346984); further: nearly all actives have a fitted effect of over 40% in size
In short: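 Induction measured in HepG2-based DPX-2 cells co-expressing human PXR and a CYP3A4 promoter-driven luciferase. After a 24-hour compound exposure, cells received CYP3A4 luciferin substrate at 3uM final for 3 hours, and light output was then recorded.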

[15] = biological target: Nuclear receptor subfamily 1 group I member 2 (Homo sapiens) (UniProt O75469); assay: Human pregnane X receptor (PXR) activation by small molecules, qHTS assay (AID 1346985); further: nearly all actives have a fitted effect of over 40% in size
In short: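 DPX-2 cells (HepG2 co-transfected with a PXR response element and a CYP3A4-promoter luciferase construct) were seeded at 2,000 per well, rested 5 hr at 37C, then exposed to DMSO-dissolved compounds for 24 hr. Activation was read as luciferase luminescence.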

Structure (SMILES)	Potency [1]	Potency [2]	Potency [3]	Potency [4]	Potency [5]	Potency [6]	Potency [7]	Potency [8]	Potency [9]	Potency [10]	Potency [11]	Potency [12]	caspase-3/7 activation [4]	activation [6]	max activation [13] [%]	Potency [14]	Potency [15]	activity change, negative = inhibition [11]
CC(=O)c1cccnc1	inactive	inactive	inactive	inactive	inactive	inactive	inactive	inactive	inactive	inactive	inactive	inactive						
N#CCCCC(C#N)CCC#N (configuration not stated)		inactive	inactive	inactive	inactive	inactive	inactive	inactive	39.9 µM (active)	inactive	inactive	inactive						
CC1(C)[C@@H]2CC[C@]3(C2)[C@@H]1C(=O)CCC3(C)C	inactive	inactive	inactive	inactive	inactive	9.69 µM (active)	31.7 µM (active)	39.9 µM (active)		inactive	inactive	17.8 µM (active)						
CNc1ccccc1	inactive	inactive	inactive	inactive	inactive	inactive	inactive	31.7 µM (active)		inactive	inactive	inactive						
[O-][n+]1ccc(Cl)cc1	inactive	inactive	inactive	inactive	inactive	inactive			inactive	inactive	inactive	inactive						
CCCN(C1CCN(C(=O)C2CCNCC2)CC1)[C@@H]1CCc2ccc(OC)cc2C1		inactive	inactive	inactive	inactive	inactive	10 µM (active)	inactive	inactive	inactive								
Nc1ccc(F)cc1F		inactive	inactive	inactive	inactive	inactive	inactive	inactive	inactive	inactive		inactive						
CC(C(=O)O)c1ccc(/C=C2\CCCCC2=O)cc1 (configuration not stated)			inactive	inactive	inactive				inactive	inactive	inactive	inactive						
CC(=O)CC/C=C(\C)CC/C=C(\C)CC/C=C(\C)CCC=C(C)C	inactive	inactive	inactive	inactive	inactive	23.7 µM (active)	inactive		30.9 µM (active)		inactive							
CC1=CC(=C(c2ccc(N)cc2)c2ccc(N)cc2)C=CC1=N												2.86 µM (active)	1.62% [at 8.39 µM]	-7.87% [at 8.39 µM]	-21.7	inactive	inactive	-5.88% [at 6.97 µM]
